Screening results (PubChem)
ADAM17 inh: ADAM17 inhibitors, primary screen, biochemical, QFRET. Disintegrin and metalloproteinase domain-containing protein 17 (Homo sapiens), P78536. recombinant ADAM17, EDANS/DABCYL FRET peptide cleavage. inhibition, % at 6.95 µM. 370,000 compounds, 0.83% hits. AID 720648, 2013;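 active = inhibition above the mean of compounds lying between control limits plus 3 SD, set per campaign, cut at about 8.5% in these data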
rCAG binder: binders of r(CAG) RNA repeats, primary screen, biochemical, fluorescence; inhibition, % at 3 µM; AID 651821, 2012; 370,000 compounds, 1.3% hits; r(CAG) RNA repeat, TO-PRO-1 dye displacement fluorescence;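 active = inhibition above the plate cutoff, the mean of all test compounds on that plate plus 3 SD, cut at about 35% in these data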;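 also: higher means more dye released from RNA so lower well fluorescence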
AHR act: AHR activators, primary screen, cell-based, luminescence, luciferase reporter, human. Aryl hydrocarbon receptor (Homo sapiens), P35869. AHR-responsive luciferase reporter cells. activation, % at 5 µM. 320,000 compounds, 2.5% hits. AID 2796, 2010; in the data active = activation above about 47%
GRIN3A LBD mod: binders of NR3A ligand-binding domain, primary screen, biophysical, differential scanning fluorimetry, uHTS; Glutamate receptor ionotropic, NMDA 3A (GRIN3A) ligand-binding domain; Tm shift relative to glycine control, % at 25 µM; NR3A LBD differential scanning fluorimetry, Tm shift; 0% = protein alone, 100% = glycine-bound protein; 340,000 compounds, 2.5% hits;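 active = melting temperature shift of at least 10% of the positive control shift, at one fixed dose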
ADAM10 inh: human ADAM10 inhibitors, primary screen, biochemical, QFRET, HTS | Disintegrin and metalloproteinase domain-containing protein 10 (Homo sapiens), O14672 | recombinant ADAM10, EDANS/DABCYL FRET peptide cleavage, 3 h | inhibition, % at 7 µM | 370,000 compounds, 0.62% hits;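 active = inhibition above a per-campaign cutoff equal to the mean of compounds falling between control-based bounds plus 3 SD, cut at about 20% in these data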
KLK7 zymogen act: proKLK7 zymogen activators, primary screen, biochemical, fluorescence intensity. Kallikrein-7 (Homo sapiens), P49862. purified proKLK7, EDANS-DABCYL substrate fluorescence; 100% is mature enzyme control, 0% vehicle. activation, % at 7 µM. 370,000 compounds, 0.9% hits. AID 652039, 2013;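 active = activation above the mean of all tested compounds plus 3 SD, computed per campaign excluding outliers beyond control limits, cut at about 13% in these data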
Target sequence (P49862 whole entry, looked up): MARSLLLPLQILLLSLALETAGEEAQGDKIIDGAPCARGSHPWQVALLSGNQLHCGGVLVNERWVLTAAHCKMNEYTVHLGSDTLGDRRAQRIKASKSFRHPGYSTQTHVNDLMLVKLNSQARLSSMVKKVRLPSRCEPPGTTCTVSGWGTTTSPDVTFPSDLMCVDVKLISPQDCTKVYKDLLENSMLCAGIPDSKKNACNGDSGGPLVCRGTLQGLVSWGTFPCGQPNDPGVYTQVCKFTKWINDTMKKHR
ADAM10 confirm: human ADAM10 inhibitors, confirmation, biochemical, QFRET, triplicate. inhibition, % at 6.95 µM. 2,100 compounds, 1% hits. ADAM10 QFRET peptide cleavage, EDANS fluorescence. shares compounds with ADAM10 inh. AID 743208, 2013;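 active = inhibition above about 20% chosen separately for each screening run, limit read from the data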
ADAM17 counter: ADAM17 inhibitors, counter-screen for ADAM10 exosite inhibitor project, biochemical, QFRET, high throughput | shares compounds with ADAM10 inh | ADAM17 QFRET peptide cleavage, EDANS fluorescence | inhibition, % at 6.95 µM | 2,100 compounds, 0.5% hits | AID 743214, 2013;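 active = mean triplicate inhibition above the solvent-only control wells' mean plus 3 SD, cut at about 12% in these data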
Of the large screens only hits and unclear results are named; the others gave an inactive call (follow-up assays come after a bar, where shown). Sampled rows, rich in hits. Any-hit rate of the full collection: about 7%.

COc1ccc(NC(=O)c2ccc(S(=O)(=O)NCc3cccnc3)cc2)cc1	none
CC(C)Oc1ccc(CC(=O)NNC(=S)Nc2ccccc2)cc1	ADAM10 inh 27 | ADAM10 confirm inactive | ADAM17 counter inactive
Cc1ccc(NC(=O)c2nc[nH]c2C(=O)N[C@@H](C)c2ccccc2)cc1	ADAM10 inh 24 | ADAM10 confirm inactive | ADAM17 counter inactive
Cc1ccc(S(=O)(=O)NCC2CN(S(=O)(=O)c3ccc(C)cc3)c3ccccc3C(=O)N2c2ccc(F)cc2)cc1 (centres undefined)	ADAM10 inh 23 (no result: rCAG binder, AHR act, GRIN3A LBD mod, KLK7 zymogen act) | ADAM10 confirm inactive | ADAM17 counter inactive
Cc1ccc(CSc2nnc(CNc3ccc(F)cc3)o2)cc1	ADAM10 inh 26 | ADAM10 confirm inactive | ADAM17 counter inactive
FC(F)(F)c1ccc(-c2nc(=S)[nH][nH]2)cc1	ADAM10 inh 25 | ADAM10 confirm inactive | ADAM17 counter inactive
O=C(O)c1cc(-c2cccc3ccccc23)nc2ccccc12	none
O=S(=O)(NCc1ccc(Cl)c(Cl)c1)c1cc(Cl)ccc1N1CC[C@@H](O)C1	ADAM10 inh 21 (no result: AHR act, GRIN3A LBD mod) | ADAM10 confirm inactive | ADAM17 counter inactive
COc1ccccc1NC(=O)COc1ccccc1C(=O)Nc1ccccc1	none
CCCCn1c(N)c(N(CCOC)C(=O)c2cc(C)oc2C)c(=O)[nH]c1=O	ADAM10 inh 51 | ADAM10 confirm inactive | ADAM17 counter inactive
CCCCCCCCN1C(=O)[C@@H](CC(=O)N2CCSCC2)C[C@@]2(C(=O)OC)C1=C[C@H](C(C)C)O[C@@H]2C1CC1	none (no result: AHR act, GRIN3A LBD mod)
CCn1c(CC(=O)Nc2ccccc2)nnc1SCC(=O)Nc1nnc(C)s1	none
O=C1C=C(c2ccc3ncccc3c2)C[C@@H](c2ccc(Cl)cc2)C1	ADAM10 inh 20 | ADAM10 confirm inactive | ADAM17 counter inactive
CN(CC(=O)NCc1ccc(F)cc1)CC(=O)Nc1ccc(Cl)c(C(F)(F)F)c1	ADAM10 inh 23 | ADAM10 confirm inactive | ADAM17 counter inactive
C[C@H]1COc2cc(N3CCOCC3)ccc2S(=O)(=O)N1	none (no result: AHR act, GRIN3A LBD mod)
COc1ccccc1NC(=O)c1ccccc1NC(=O)c1cccs1	ADAM10 inh 21 | ADAM10 confirm inactive | ADAM17 counter inactive
C#CCN1CC(N(C)CCOC(=O)c2cc(C)cc(C)c2)CS1(=O)=O (centres undefined)	none (no result: AHR act, GRIN3A LBD mod)
COc1ccc(-n2nnnc2C2(C)CCC(=O)N2Cc2ccccc2)cc1 (centres undefined)	none (no result: AHR act, GRIN3A LBD mod)
O=C(Cc1cccc(C(F)(F)F)c1)Nc1ccc(S(=O)(=O)N2CCCC2)cc1	none
CCN(CC)C(=O)C1CCCN(Cc2cccc(F)c2)C1 (centres undefined)	ADAM10 inh 79 | ADAM10 confirm inactive | ADAM17 counter inactive
CCc1ccc(-n2ncc(Cl)c(Oc3ccc(OC)cc3)c2=O)cc1	none (no result: rCAG binder, AHR act, GRIN3A LBD mod, KLK7 zymogen act)
COc1ccc(N2C(=O)[C@H]3[C@@H](C2=O)C2c4ccccc4C=NN2[C@H]3C(=O)C(C)(C)C)cc1 (some centres undefined)	none
CC(NC(=O)c1ccco1)C(=O)N1CCN(c2cccc(C(F)(F)F)c2)CC1 (centres undefined)	none
CC(C)CCNC(=O)c1onc(CSc2ccccn2)c1C(=O)NCCC(C)C	ADAM10 inh 20 | ADAM10 confirm inactive | ADAM17 counter inactive
COc1ccc(N2CCN(Cc3nc(N)nc(Nc4ccc(C)c(Cl)c4)n3)CC2)cc1	ADAM10 inh 21 | ADAM10 confirm inactive | ADAM17 counter inactive
COc1cccc(CNC(=O)[C@H]2CCCN2C(=O)[C@H]2CCCN2C(=O)c2cccc(Cl)c2)c1	none (no result: AHR act, GRIN3A LBD mod)
Cn1cc(CNC(=O)Nc2ccc3c(c2)OCO3)cn1	none
O=c1[nH]c2cc(C(F)(F)F)ccc2n1-c1cc(C(F)(F)F)ccc1O	ADAM10 inh 20 | ADAM10 confirm inactive | ADAM17 counter inactive
S=c1[nH]nc(CSc2nc3ccccc3s2)o1	ADAM10 inh 25 | ADAM10 confirm inactive | ADAM17 counter inactive
CCOC1=C2CN(S(=O)(=O)c3ccc(C)cc3)[C@H](c3ccccc3)C[C@H]2[C@H]2C(=O)N(c3ccccc3)C(=O)[C@H]2C1	none (no result: AHR act, GRIN3A LBD mod)
O=C(Nc1nc2ccccc2s1)C1c2ccccc2Oc2ccccc21	GRIN3A LBD mod 11, ADAM10 inh 28 | ADAM10 confirm inactive | ADAM17 counter inactive
c1ccc(-c2cc(-c3nnc4sc(Cc5cccs5)nn34)[nH]n2)cc1	none (no result: AHR act, GRIN3A LBD mod)
COc1ccc(/C=C(\NC(=O)c2ccco2)C(=O)NCCc2nc3ccccc3[nH]2)cc1	none
CSc1ccc(OC2CCCCC2NS(=O)(=O)c2ccc(Cl)cc2)cc1 (centres undefined)	ADAM10 inh 28 | ADAM10 confirm inactive | ADAM17 counter inactive
COc1cc(/C=N/n2c(COc3ccccc3)n[nH]c2=S)cc(Br)c1O	none
CC(C)(C)c1ccc(OCCC(=O)Nc2cccc(S(=O)(=O)N3CCCCC3)c2)cc1	ADAM10 inh 24 | ADAM10 confirm inactive | ADAM17 counter inactive
CCNc1c([N+](=O)[O-])c(=O)oc2ccccc12	none
COc1cc(/C=N/NC(=O)c2ccc(C)nc2)cc([N+](=O)[O-])c1O	ADAM10 inh 22 | ADAM10 confirm inactive | ADAM17 counter inactive
O=C(NCc1ccc(F)cc1)c1cnc(-c2ccccn2)nc1C(F)(F)F	ADAM10 inh 66 | ADAM10 confirm inactive | ADAM17 counter inactive
